# TGFb inhibitor: qHTS for Inhibitors of TGF-b; HepG2 CAGA-GFP TGF-b/SMAD3 reporter, GFP fluorescence, 18 h; TGF-beta stimulated, 500 pg/mL final; Potency, µM (highest dose often 46.1 µM), for the others: at the top dose activity, negative = inhibition, actives largely listed as inhibitors; actives 1.2% (n = 410,000); AID 588855, 2011; also: potency is read from the fitted curve at half-maximal effect; % is scaled to controls: 0 for no effect and ±100 for the full control effect; nearly all actives have a fitted effect of over 65% in size
#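 First, reporter cells (HEPG2 CAGA-GFP) rested 2 h at 37 degrees C. Next, compounds were pinned in and TGF-beta added to 500 pg/mL final. After 18 h, GFP was imaged per cell and summed per well.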
# TDP1 cell noCPT: qHTS for Inhibitors of human tyrosyl-DNA phosphodiesterase 1 (TDP1): qHTS in cells in absence of CPT | DT40 Tdp1-/- hTDP1 cells, no CPT, ATP luminescence, 48 h | Potency, µM (series often up to 46.2 µM), inactives show at the top dose activity change, negative = growth inhibition, most hits filed as inhibitors | actives 15% (n = 420,000); also: potency is read from the fitted curve at half-maximal effect; % is scaled to controls: 0 for no effect and ±100 for the full control effect; nearly all actives have a fitted effect of over 55% in size
#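 Growth kinetics read by CellTiter-Glo luminescence after ≥48 hr at 37 °C. Cells: DT40 Tdp1-/- stably carrying human TDP1, 400 per well, compound exposure in the absence of CPT (DMSO vehicle).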
# TDP1 block: qHTS Assay for Inhibitors of Tyrosyl-DNA Phosphodiesterase (TDP1). recombinant TDP1, AlphaScreen DNA substrate cleavage. Potency, µM (top dose mostly 130 µM), inactives show top-dose activity change, negative = inhibition, most hits filed as inhibitors. actives 0.28% (n = 350,000). AID 485290, 2010; also: potency is read from the fitted curve at half-maximal effect; % is scaled to controls: 0 for no effect and ±100 for the full control effect; nearly all actives have a fitted effect of over 40% in size
# Target sequence (Q9NUW8 whole entry, looked up): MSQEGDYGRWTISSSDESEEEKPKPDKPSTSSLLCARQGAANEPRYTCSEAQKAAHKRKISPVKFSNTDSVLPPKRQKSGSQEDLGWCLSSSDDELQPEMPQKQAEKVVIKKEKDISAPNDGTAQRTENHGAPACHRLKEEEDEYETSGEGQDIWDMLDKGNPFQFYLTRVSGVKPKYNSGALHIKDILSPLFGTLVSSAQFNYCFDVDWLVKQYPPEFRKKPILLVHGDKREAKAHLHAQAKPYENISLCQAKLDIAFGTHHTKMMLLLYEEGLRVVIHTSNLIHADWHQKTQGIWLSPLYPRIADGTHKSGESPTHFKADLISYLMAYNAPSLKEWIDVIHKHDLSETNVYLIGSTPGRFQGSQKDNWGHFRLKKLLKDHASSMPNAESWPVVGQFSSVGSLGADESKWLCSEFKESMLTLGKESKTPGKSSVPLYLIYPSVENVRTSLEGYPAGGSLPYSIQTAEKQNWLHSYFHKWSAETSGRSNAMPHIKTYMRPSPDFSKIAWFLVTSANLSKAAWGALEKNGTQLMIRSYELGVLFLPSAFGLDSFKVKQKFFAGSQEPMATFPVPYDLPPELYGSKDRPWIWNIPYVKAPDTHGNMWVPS
#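 Signal: AlphaScreen proximity between streptavidin donor and anti-FITC acceptor beads on intact substrate. Reaction: Tdp1 1 nM, substrate 15 nM final, 5 min RT after 15 min compound preincubation.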
# HepG2 viability: qHTS for Inhibitors of TGF-b: Cytotox Counterscreen | HepG2 CAGA-GFP viability, ATP luminescence, 18 h | actives 0.76% (n = 410,000) | Potency, µM (titrated, usually from 46.1 µM), inactives show at the highest dose activity change, negative = cytotoxicity, hits mostly cytotoxic; also: potency is read from the fitted curve at half-maximal effect
#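 HepG2 CAGA-GFP cells (1000/well, DMEM with 1% FBS) received compound, then TGF-beta at 500 pg/mL final, and were incubated 18 hours at 37 degrees C. Viability was read by CellTiter-Glo luminescence. Media-only wells were set as complete cell-killing and DMSO as no toxicity.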
# DT40 TDP1 CPT: qHTS for Inhibitors of human tyrosyl-DNA phosphodiesterase 1 (TDP1): qHTS in cells in presence of CPT; Potency, µM (highest dose often 46.2 µM), inactives show at the top dose activity change, negative = growth inhibition, hits mostly inhibitors; actives 12% (n = 420,000); chicken DT40 Tdp1-/-;hTDP1 cells + 20 nM CPT, ATP luminescence, 48 h; also: potency is read from the fitted curve at half-maximal effect; % is scaled to controls: 0 for no effect and ±100 for the full control effect; nearly all actives have a fitted effect of over 55% in size
#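 Cell growth measured by CellTiter-Glo luminescence after a minimum 48 h, 37 C compound exposure with 20 nM CPT in Tdp1-knockout DT40 cells stably expressing hTDP1, seeded 400/well; qHTS titration format.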
# IL1B secr inh: qHTS for Inhibitors of Inflammasome Signaling: IL-1-beta AlphaLISA Primary Screen; THP-1 LPS/ATP IL-1B secretion, AlphaLISA, 16 h; active compounds read low; activity change, % at 57.5 µM; actives 4.7% (n = 360,000); AID 743279, 2014; in the data active = activity change below about -50%; inconclusive = mostly about -30% to -49%; also: % is scaled to controls: 0 for no effect and ±100 for the full control effect
#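 Secreted IL-1B measured by AlphaLISA bead assay after 16 h compound exposure of THP-1 cells; compounds (final up to 57.5 uM) added 1 h before LPS (250 ng/mL) and ATP (1.25 mM) stimulation; lower signal means less secretion.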
# Active calls of the source: *; ? = inconclusive; nt = no result given; [ ] = another dose, or the depositor's remark. Compounds with a hit are over-represented: about 19% of the library has one in this group of screens. Unless noted, calls follow the shape of the dose curve; as a rule, active = well fitted curve in the direction sought with a large enough effect; inconclusive = small, poorly fitted or top-dose-only effect, or another doubt; inactive = no such curve, though single readings can be large; an effect the other way counts as inactive or inconclusive.
SMILES,TGFb inhibitor,TDP1 cell noCPT,TDP1 block,HepG2 viability,DT40 TDP1 CPT,IL1B secr inh
CS(=O)(=O)N(CC(=O)O)c1ccc(C23CC4CC(CC(C4)C2)C3)cc1,-27.5%,27.1%,nt,-18.9%,3.9%,4.7
CN1CC[C@]2(CCN3CCc4c(oc5ccccc45)[C@@H]3C2)N(C)C1=O,10.8%,18.4µM*,nt,-15.3%,?,25.0
CC(=O)NCCNC(=O)C1Cc2c(-c3cccc(NC(C)=O)c3)ccnc2O1 (configuration not stated),18.9%,0.5%,nt,5.1%,-0.4%,16.4
CCC(C)NC(=O)C1CCN(S(=O)(=O)c2ccc3c(ccn3CC)c2)CC1 (configuration not stated),7.7%,-18.0%,3.0%,7.2%,-11.5%,nt
CCN(c1ccc(NC(=O)CCc2nc3sc4c(c3c(=O)[nH]2)CCCC4)cc1)C(C)C,?,23.1µM*,0.2%,-36.3%,29.1µM*,21.3
COc1ccc(-c2cc(C(=O)N(C)CC(=O)Nc3cccc(F)c3)c3ccccc3n2)cc1OC,12.6%,20.6µM*,nt,-26.4%,20.6µM*,-2.3
CC(NC(=O)CNC(=S)N(Cc1cccs1)C1CCCC1)c1ccccc1 (configuration not stated),-6.2%,16.4µM*,4.6%,-15.6%,?,-23.8
CCCCNS(=O)(=O)c1ccc(NC(=O)c2c(-c3ccccc3)noc2C)cc1,?,?,3.2%,-18.8%,?,nt
Cc1ccc(CN(Cc2cccn2-c2nnc(N3CCCC3=O)s2)C(=O)Nc2ccc(F)cc2)cc1,-32.1%,?,3.9%,0.4%,?,nt
CCC(C)NC(=O)c1cnn2c1NC(c1cccs1)CC2C(F)(F)F (configuration not stated),15.5%,-28.4%,4.9%,-7.2%,-10.0%,-14.6
Cc1ccc(S(=O)(=O)N2CCN(C(=O)COC(=O)c3ccc(O)cc3)CC2)c(C)c1,8.5%,?,nt,-2.8%,-8.0%,-4.2
CN(Cc1ccccc1)C(=O)C1CCN(Cc2ccc(F)cc2)CC1,-3.3%,-16.8%,-1.0%,-16.9%,-3.0%,?
Cc1c(C(=O)N2CCOCC2)oc2c1-c1nn(CC(=O)NCc3cccc(F)c3)cc1CC2,-27.3%,?,2.6%,-10.4%,?,nt
COc1ccc2c(c1)[nH]c1c(=O)n(/N=C/c3ccc(OC)c(CN4CCCC4)c3)cnc12,3.9%,?,0.0%,-21.6%,?,?
O=C(COc1ccc(Cl)cc1Cl)NCc1ccco1,1.9%,-6.8%,1.0%,11.2%,-19.0%,-14.7
CCCS(=O)(=O)N1CCCC(c2nc(-c3ccc(OC)cc3)no2)C1 (configuration not stated),-18.3%,-20.7%,0.0%,-7.0%,-27.3%,?
O=C(Nc1cccnc1)Nc1cccc(F)c1,-3.8%,13µM*,2.9%,-0.6%,-28.4%,18.7
Cc1ccc(CNC(=O)c2cc3sccc3n2Cc2ccc(Cl)cc2)cc1,?,?,3.8%,-33.0%,?,nt
COc1ccccc1-n1nnnc1SCC(=O)NCC1(N2CCOCC2)CCCCC1,-2.3%,-20.2%,1.7%,0.9%,?,-10.9
O=C(Nc1ccccc1N1CCCCC1)c1ccc([N+](=O)[O-])o1,0.0%,16.4µM*,10.7%,-74.2%,20.6µM*,?
COc1ccc(O)c(C2Nc3ccccc3-n3c(-c4ccccc4)c4c(=O)n(C)c(=O)n(C)c4c32)c1 (configuration not stated),?,18.4µM*,2.9%,-30.3%,9.2µM*,nt
CCOC(=O)CNC(=O)Cc1ccc(OC)cc1,18.9%,-4.9%,1.2%,21.4%,-4.2%,nt
O=C(Nc1ccc(S(=O)(=O)N2CCCCC2)cc1)c1ccncc1,-20.1%,?,4.9%,-17.2%,?,0.0
Cc1cc(Cl)ccc1OCCCC(=O)N1CCN(C(=O)c2ccco2)CC1,-1.9%,20.6µM*,3.1%,-18.2%,?,-0.7
CCOC(=O)[C@]12Cc3c(cc(OC)c(OC)c3OC)[C@H]1N(Cc1ccccc1)C(=O)c1cc(F)c(F)cc12,nt,25.9µM*,nt,nt,?,-67.8*
SMILES,TGFb inhibitor,TDP1 cell noCPT,TDP1 block,HepG2 viability,DT40 TDP1 CPT,IL1B secr inh
Cc1c(CCOC(=O)c2ccccc2)sc[n+]1Cc1ccccc1,1.1%,23.1µM*,10.3%,3.5%,16.4µM*,3.2
COC1(C(F)(F)F)NC(=O)N(c2ccc(F)cc2)C1=O (configuration not stated),1.2%,-5.9%,5.8%,0.2%,13.8%,nt
CCOC(=O)c1cnc(SCc2ccc(C)cc2)nc1N,-1.5%,-9.5%,-2.3%,-12.0%,-13.9%,-11.9
CCO[C@@H]1OC(C(=O)N2CCN(C)CC2)=C[C@H](c2csc3ccccc23)[C@H]1CCCO,6.5%,-18.6%,0.0%,0.9%,-1.5%,-0.5
Cc1ccc2c(=O)cc(C(=O)Nc3ccc(S(=O)(=O)Nc4ncccn4)cc3)oc2c1C,-7.9%,?,2.5%,-23.9%,?,nt
COc1cc(/C=N/NC(=O)c2csc3c2CCCC3)cc(OC)c1O,-3.6%,5.17µM*,0.0%,-13.1%,?,-6.6
Cc1nc(N/N=C/c2ccc(Br)cc2)cc(N2CCOCC2)n1,29.8%,?,nt,-78.4%,7.31µM*,-17.7
COc1cc(OC)c2c(c1C(CCN1CCN(c3ccccc3)CC1)c1ccc(N(C)C)cc1)OC(=O)CC2c1ccc(N(C)C)cc1 (configuration not stated),-25.1%,nt,25.6%,6.1%,nt,nt
Nc1ccc(SC(F)(F)F)cc1C(=O)c1ccccc1,12.6µM*,?,2.9%,-103.6%,?,-102.7*
COc1ccc(S(=O)(=O)N2CCCN(CC(=O)Nc3ccccc3F)CC2)cc1,-4.7%,?,4.0%,8.7%,-27.9%,-3.9
COc1ccc(/C=C/C(=O)Nc2cccc(S(=O)(=O)NC3=NCCCCC3)c2)cc1,1.2%,23.1µM*,4.8%,-13.6%,?,0.0
Cc1cc(C)n(CCc2nc(-c3cc4ccccc4o3)cs2)n1,?,18.4µM*,0.0%,0.9%,18.4µM*,-9.7
COC(=O)c1ccc2c(=O)n(Cc3ccc(C(=O)NCCCN4CCC(C)CC4)cc3)c(=S)[nH]c2c1,-11.1%,16.4µM*,2.5%,-16.3%,20.6µM*,-106.1*
Cn1c(SCC(=O)NC(C)(C)C)nnc1-c1ccc(C(C)(C)C)cc1,-4.8%,23.1µM*,4.1%,-20.3%,?,21.2
N#CC(C#N)=C1SC(=Nc2ccccc2)C(=Nc2ccccc2)N1c1ccccc1,-3.5%,8.2µM*,nt,10.9%,5.17µM*,-9.0
O=C(NCCCNC(=O)c1ccco1)c1cccc(F)c1,2.5%,-0.6%,0.7%,-9.0%,-10.7%,-1.8

# Compound activity as filed in PubChem BioAssay.
